Experimental findings from PubChem BioAssay are described below.

For some assays here: Results with a measured potency or affinity are listed apart. Active and inactive are the calls of the source. How the calls were made is not given here.

The target of the first experiment is Plasmodium falciparum protein kinase 6 (PK6, PF3D7_1337100) (UniProt Q8IDW1). Nature of the experiment: PfPK6 kinase inhibitors, biochemical, TCAMS library (AID 1159586). The following applies: recombinant PfPK6, Kinase-Glo ATP depletion luminescence. For orientation: Kinase-Glo reads ATP consumption through a luciferase reaction.
Chain of Plasmodium falciparum protein kinase 6 (PK6, PF3D7_1337100) (Q8IDW1 1-305): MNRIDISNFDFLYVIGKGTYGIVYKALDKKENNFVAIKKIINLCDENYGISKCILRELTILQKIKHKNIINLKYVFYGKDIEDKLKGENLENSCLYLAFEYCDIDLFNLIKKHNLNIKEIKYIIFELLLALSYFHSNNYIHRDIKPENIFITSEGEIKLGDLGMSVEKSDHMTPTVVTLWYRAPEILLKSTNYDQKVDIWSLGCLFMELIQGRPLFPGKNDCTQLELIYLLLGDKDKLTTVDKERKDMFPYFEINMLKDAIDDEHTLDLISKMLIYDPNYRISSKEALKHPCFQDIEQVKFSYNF
Turning to `CC1(C)N=C(N)N=C(N)N1OCCc1ccc(N)cc1`, the result was inactive.

Consider `Cc1ccc(C(C(=O)Nc2ccc(N3CCNCC3)c(Cl)c2)c2ccccc2)cc1` (stereo not given), for which the result was inactive.

For the compound `Cc1ccc2[nH]c3ccccc3c(=O)c2c1`, the result was inactive.

For `COc1ccc2nccc(N3CCCN(CCNCc4ccc5c(n4)NC(=O)CS5)CC3)c2n1`, the outcome was inactive.

Turning to `O[C@@H](c1cccc2ccccc12)[C@@H]1CN(CCc2ccccc2)CC[C@@]1(O)c1ccccc1`, the result was inactive.

For the compound `CC(C)(C)c1cc(NC(=O)c2ccc(Cl)c([N+](=O)[O-])c2)cc(C(C)(C)C)c1`, the outcome was inactive.

Take `Cc1cc(N[C@@H](Cc2ccccc2)C(=O)NCCOc2ccccc2)nc(NCCc2ccccc2)n1`: the outcome was inactive.

As for `N#Cc1ccc(N2CCN(Cc3ccc(-c4ccc(-c5nc6ccc(F)cc6[nH]5)s4)cc3)CC2)nc1`, the outcome was inactive.

Regarding `COc1ccc2nccc(NC(=O)C3(O)CCC(NCc4ccc5c(c4)NCCS5)CC3)c2n1` (stereo not given), the outcome was inactive.

As for `Cc1cccc(-n2nc(C)c3c2NC(=O)CC3C(=O)c2ccc(Cl)s2)c1` (stereo not given), the outcome was inactive.

As for `COc1ccc(C=NNc2cc(C)nc3c(C)cccc23)c2ccccc12`, the result was inactive.

Take `NC(=NCCCCC1CCCCC1)c1cccc(C(N)=NCCCCC2CCCCC2)n1`: the result was inactive.

For `CC(C)c1ccc(CN2CCC(CNC(=O)c3cc(-c4cccc(Cl)c4)cs3)C2)cc1` (stereo not given), the outcome was inactive.

With `OC1CCN(c2cc(-c3ccccn3)nc(-c3ccccn3)n2)CC1`, the result was inactive.

On to `Cc1cc(N[C@@H](Cc2ccccc2)C(=O)Nc2ccccc2)nc(NCCc2ccccc2)n1`, for which the result was inactive.

As to `CN1CCCC1CCNCc1cccc(-c2cnc(N(C)C3CCCCC3)nc2)c1` (stereo not given), the result was inactive.

For `c1ccc(CN2CCCN(c3ccc4c(c3)CCN(Cc3ccc(-c5ncc[nH]5)cc3)CC4)CC2)cc1`, the outcome was inactive.

With `N#Cc1ccc(-c2ccc(C(=O)NCCCCN3CCC(c4ccc5c(c4OCC(N)=O)CCCC5)CC3)cc2)cc1`, the outcome was inactive.

In the case of `CC(C)CNCc1cccc(-c2cccc(CN(CCCN3CCN(C)CC3)C(=O)Nc3ccccc3)c2)c1`, the outcome was inactive.

As for `O=C(NCCCCN1CCC(c2ccc3c(c2OCc2ccncc2)CCCC3)CC1)c1ccc(-c2ccc(C(F)(F)F)cc2)cc1`, the result was inactive.

As for `O=C(C=Cc1ccc(Br)cc1)N1CCC(CCN2CCC(c3c[nH]c4ccccc34)CC2)CC1`, the outcome was inactive.

`CC(=O)c1c(Cc2ccccc2Cl)c[nH]c1C`: the outcome was inactive.

For `CN(C)CCOc1cc(NC(=O)Nc2ccc(-c3ccccc3)cc2Cl)ccc1I`, the outcome was inactive.

On to `CCOc1ccccc1CCNCC1CCN(CC2CCCCC2)CC1`, for which the outcome was inactive.

`c1ccc2c(c1)CN(CC1CC1)CC1(CCN(Cc3c[nH]c4cnccc34)CC1)O2`: the outcome was inactive.

For `O=C(Nc1ccccc1C(F)(F)F)Nc1nn(Cc2c(F)cccc2Cl)cc1Br`, the result was inactive.

Regarding `CN1CCN(c2ccnc3ccc(NC(=O)Nc4cccc5c(-c6ccncc6)cccc45)cc23)CC1`, the result was inactive.

Regarding `O=C(COc1cccc([N+](=O)[O-])c1)Nc1ccc(-c2nc3ccccc3[nH]2)cc1`, the result was inactive.

Regarding `Cc1cccc2[nH]c(-c3ccc(-c4cccc(NC(=O)c5cnn6cccnc56)c4)cc3)nc12`, the result was inactive.

As to `O=C(C=Cc1ccc(F)cc1)N1CCN(S(=O)(=O)c2ccc(Cl)cc2)CC1`, the outcome was inactive.

Regarding `CCN(CC)c1ccc(C(=O)Cn2ccc(=N)cc2)cc1`, the result was inactive.

`COc1ccc2nc(C)cc(Nc3ccc(Oc4ccc5ccccc5c4Cl)c(Cl)c3)c2c1`: the outcome was inactive.

Consider `COc1cccc(NC(=O)Nc2ccc(Nc3nc(C)cc(N(C)C)n3)cc2)c1`, for which the outcome was inactive.

With `CC(C)Cc1nc(N2CCOCC2)c2nnn(Cc3ccccc3)c2n1`, the result was inactive.

For `O=C([C@@H]1CCCCN1c1ccc([N+](=O)[O-])c2ccccc12)N1CCN(c2ncccn2)CC1`, the outcome was inactive.

For the compound `CN1CCC(N2CCN(c3ccc4c(=O)nc(CCc5cccc(F)c5F)n(CC(=O)N(C)Cc5ccc(-c6ccc(C(F)(F)F)cc6)cc5)c4n3)CC2)CC1`, the outcome was inactive.

As to `O=C(/C=C/c1ccc(Cl)c(Cl)c1)NCCCCCN1CCCC(C(=O)Nc2ccc(Cl)cc2)C1` (stereo not given), the outcome was inactive.

Turning to `COCCN1CCC(NCC(C)(C)c2nc(-c3ccc(Cl)c(O)c3)c(-c3ccncc3)[nH]2)CC1`, the outcome was inactive.

Turning to `CC(Nc1ncc(-c2ccsc2)c(-c2nccs2)n1)c1ccc2c(c1)OCCO2` (stereo not given), the outcome was inactive.

With `CC1CC(NCCCNc2cc(=O)c3ccccc3[nH]2)c2c1cc(Cl)c(Cl)c2Cl` (stereo not given), the result was inactive.

In a further experiment the target is Protein kinase 7 (PK7), Plasmodium falciparum 3D7 (PF3D7_0213400) (UniProt Q7YTF7). Nature of the experiment: inhibition of Plasmodium PK7 catalytic activity – biochemical, TCAMS antimalarial set, Kinase-Glo luminescence (AID 1159587). The following applies: recombinant PfPK7, Kinase-Glo ATP depletion luminescence.
Chain of Protein kinase 7 (PK7), Plasmodium falciparum 3D7 (PF3D7_0213400) (Q7YTF7 1-343): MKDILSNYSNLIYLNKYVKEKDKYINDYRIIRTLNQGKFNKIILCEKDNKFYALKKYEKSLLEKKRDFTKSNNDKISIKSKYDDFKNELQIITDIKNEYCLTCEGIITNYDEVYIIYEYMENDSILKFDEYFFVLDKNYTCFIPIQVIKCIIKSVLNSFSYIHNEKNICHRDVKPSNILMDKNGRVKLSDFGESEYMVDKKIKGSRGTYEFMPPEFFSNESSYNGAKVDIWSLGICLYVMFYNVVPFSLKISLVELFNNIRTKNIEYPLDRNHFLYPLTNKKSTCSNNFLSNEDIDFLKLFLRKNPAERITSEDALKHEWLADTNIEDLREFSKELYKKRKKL
With `CC1(C)N=C(N)N=C(N)N1OCCc1ccc(N)cc1`, the outcome was inactive.

As for `Cc1ccc(C(C(=O)Nc2ccc(N3CCNCC3)c(Cl)c2)c2ccccc2)cc1` (stereo not given), the result was inactive.

Turning to `Cc1ccc2[nH]c3ccccc3c(=O)c2c1`, the outcome was inactive.

`COc1ccc2nccc(N3CCCN(CCNCc4ccc5c(n4)NC(=O)CS5)CC3)c2n1`: the result was inactive.

Turning to `O[C@@H](c1cccc2ccccc12)[C@@H]1CN(CCc2ccccc2)CC[C@@]1(O)c1ccccc1`, the result was inactive.

As to `CC(C)(C)c1cc(NC(=O)c2ccc(Cl)c([N+](=O)[O-])c2)cc(C(C)(C)C)c1`, the result was inactive.

In the case of `Cc1cc(N[C@@H](Cc2ccccc2)C(=O)NCCOc2ccccc2)nc(NCCc2ccccc2)n1`, the outcome was inactive.

For `N#Cc1ccc(N2CCN(Cc3ccc(-c4ccc(-c5nc6ccc(F)cc6[nH]5)s4)cc3)CC2)nc1`, the outcome was inactive.

Regarding `COc1ccc2nccc(NC(=O)C3(O)CCC(NCc4ccc5c(c4)NCCS5)CC3)c2n1` (stereo not given), the outcome was inactive.

In the case of `Cc1cccc(-n2nc(C)c3c2NC(=O)CC3C(=O)c2ccc(Cl)s2)c1` (stereo not given), the result was inactive.

For `COc1ccc(C=NNc2cc(C)nc3c(C)cccc23)c2ccccc12`, the result was inactive.

Consider `NC(=NCCCCC1CCCCC1)c1cccc(C(N)=NCCCCC2CCCCC2)n1`, for which the outcome was inactive.

Turning to `CC(C)c1ccc(CN2CCC(CNC(=O)c3cc(-c4cccc(Cl)c4)cs3)C2)cc1` (stereo not given), the outcome was inactive.

Regarding `OC1CCN(c2cc(-c3ccccn3)nc(-c3ccccn3)n2)CC1`, the outcome was inactive.

Consider `Cc1cc(N[C@@H](Cc2ccccc2)C(=O)Nc2ccccc2)nc(NCCc2ccccc2)n1`, for which the result was inactive.

Take `CN1CCCC1CCNCc1cccc(-c2cnc(N(C)C3CCCCC3)nc2)c1` (stereo not given): the outcome was inactive.

Take `c1ccc(CN2CCCN(c3ccc4c(c3)CCN(Cc3ccc(-c5ncc[nH]5)cc3)CC4)CC2)cc1`: the result was inactive.

For the compound `N#Cc1ccc(-c2ccc(C(=O)NCCCCN3CCC(c4ccc5c(c4OCC(N)=O)CCCC5)CC3)cc2)cc1`, the outcome was inactive.

Take `CC(C)CNCc1cccc(-c2cccc(CN(CCCN3CCN(C)CC3)C(=O)Nc3ccccc3)c2)c1`: the outcome was inactive.

As to `O=C(NCCCCN1CCC(c2ccc3c(c2OCc2ccncc2)CCCC3)CC1)c1ccc(-c2ccc(C(F)(F)F)cc2)cc1`, the result was inactive.

For the compound `O=C(C=Cc1ccc(Br)cc1)N1CCC(CCN2CCC(c3c[nH]c4ccccc34)CC2)CC1`, the result was inactive.

Regarding `CC(=O)c1c(Cc2ccccc2Cl)c[nH]c1C`, the result was inactive.

As to `CN(C)CCOc1cc(NC(=O)Nc2ccc(-c3ccccc3)cc2Cl)ccc1I`, the result was inactive.

On to `CCOc1ccccc1CCNCC1CCN(CC2CCCCC2)CC1`, for which the result was inactive.

Regarding `c1ccc2c(c1)CN(CC1CC1)CC1(CCN(Cc3c[nH]c4cnccc34)CC1)O2`, the result was inactive.

On to `O=C(Nc1ccccc1C(F)(F)F)Nc1nn(Cc2c(F)cccc2Cl)cc1Br`, for which the result was inactive.

Regarding `CN1CCN(c2ccnc3ccc(NC(=O)Nc4cccc5c(-c6ccncc6)cccc45)cc23)CC1`, the outcome was inactive.

Take `O=C(COc1cccc([N+](=O)[O-])c1)Nc1ccc(-c2nc3ccccc3[nH]2)cc1`: the result was inactive.

`Cc1cccc2[nH]c(-c3ccc(-c4cccc(NC(=O)c5cnn6cccnc56)c4)cc3)nc12`: the result was inactive.

For the compound `O=C(C=Cc1ccc(F)cc1)N1CCN(S(=O)(=O)c2ccc(Cl)cc2)CC1`, the outcome was inactive.

For the compound `CCN(CC)c1ccc(C(=O)Cn2ccc(=N)cc2)cc1`, the outcome was inactive.

As to `COc1ccc2nc(C)cc(Nc3ccc(Oc4ccc5ccccc5c4Cl)c(Cl)c3)c2c1`, the result was inactive.

Turning to `COc1cccc(NC(=O)Nc2ccc(Nc3nc(C)cc(N(C)C)n3)cc2)c1`, the result was inactive.

On to `CC(C)Cc1nc(N2CCOCC2)c2nnn(Cc3ccccc3)c2n1`, for which the result was inactive.

Take `O=C([C@@H]1CCCCN1c1ccc([N+](=O)[O-])c2ccccc12)N1CCN(c2ncccn2)CC1`: the result was inactive.

For `CN1CCC(N2CCN(c3ccc4c(=O)nc(CCc5cccc(F)c5F)n(CC(=O)N(C)Cc5ccc(-c6ccc(C(F)(F)F)cc6)cc5)c4n3)CC2)CC1`, the outcome was inactive.

As to `O=C(/C=C/c1ccc(Cl)c(Cl)c1)NCCCCCN1CCCC(C(=O)Nc2ccc(Cl)cc2)C1` (stereo not given), the outcome was inactive.

On to `COCCN1CCC(NCC(C)(C)c2nc(-c3ccc(Cl)c(O)c3)c(-c3ccncc3)[nH]2)CC1`, for which the result was inactive.

Regarding `CC(Nc1ncc(-c2ccsc2)c(-c2nccs2)n1)c1ccc2c(c1)OCCO2` (stereo not given), the outcome was inactive.

Consider `CC1CC(NCCCNc2cc(=O)c3ccccc3[nH]2)c2c1cc(Cl)c(Cl)c2Cl` (stereo not given), for which the result was inactive.
